Assay outcomes (PubChem BioAssay)
MenB inh: blocks the Mycobacterium tuberculosis MenB enzyme | P9WNP5 | MenB enzyme assay, absorbance read-out | inhibition, % (no concentration beside the values) | hit rate 0.43% among 100,000; in the data active means inhibition above about 21%, passing the limit was not always enough
Mtb MbtI inh: MbtI salicylate synthase inhibition; inhibition, % (concentration not given with the values); purified MbtI enzyme, fluorescence intensity read-out; hit rate 0.89% among 100,000; AID 493033; in the data active means inhibition mostly above about 56%, no sharp cut-off; inactive means mostly below about 77%
Target sequence (P9WFX0 whole entry, looked up): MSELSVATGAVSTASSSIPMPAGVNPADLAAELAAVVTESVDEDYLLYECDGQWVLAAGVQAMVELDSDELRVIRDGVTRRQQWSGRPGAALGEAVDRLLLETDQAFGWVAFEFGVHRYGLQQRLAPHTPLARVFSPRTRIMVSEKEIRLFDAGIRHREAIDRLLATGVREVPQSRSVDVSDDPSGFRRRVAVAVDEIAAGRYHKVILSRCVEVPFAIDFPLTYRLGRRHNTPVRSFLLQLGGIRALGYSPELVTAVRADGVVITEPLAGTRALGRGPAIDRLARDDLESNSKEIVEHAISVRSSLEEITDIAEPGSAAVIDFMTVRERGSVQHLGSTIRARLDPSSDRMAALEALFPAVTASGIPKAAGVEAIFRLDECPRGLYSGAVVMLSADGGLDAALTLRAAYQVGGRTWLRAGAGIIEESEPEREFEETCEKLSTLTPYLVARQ
Polio RdRp inh: inhibitors of poliovirus RNA polymerase binding and polymerization | P03300 | poliovirus polymerase elongation, fluorescence polarization; hits give low values | % elongation, % (compound at 16.7 µg/mL) | hit rate 0.66% among 150,000; in the data active means % elongation below about 90%
AID504770: growth inhibitors of E. coli YBA685 in a screen for V. cholerae RctB (chromosome II replication) inhibitors; z-score (test concentration not listed); AID 504770; E. coli YBA685 rctB-dependent plasmid, OD600 growth, 3 h; hits give low values; hit rate 0.27% among 130,000; in the data active means z-score below about -2, passing the limit was not always enough
Active calls of the source: *; / = not tested or not shown; ! = not active in a repeat. Shown are actives, neighbours in structure and some others; about 1.5% of the full set was active somewhere.

SMILES	MenB inh	Mtb MbtI inh	Polio RdRp inh	AID504770
COCCn1c(=S)[nH]c2sc(C)c(C)c2c1=O	-48.0	100.5*	80.0*	0.15
O=C(Sc1nc2ccccc2o1)c1ccccc1	-50.5	95.2*	100.0	-1.4
CNc1sc(C(=O)c2cccs2)c(N)c1-c1nc2ccccc2s1	-42.6	97.0*	110.0	1.65
CN(C)c1nc(-c2ccccc2)[n+](C)s1	-24.8	31.8	102.0	-3.95*!
COc1ccc(-c2[nH]ncc2C(=O)NCCC(C)C)cc1	2.1	-2.8	100.0	0.25
COc1ccc([C@H]2[C@@H](C(=O)O)c3ccccc3C(=O)N2Cc2ccc3c(c2)OCO3)cc1	6.1	4.2	38.0*	0
CC(=O)Oc1ccc2c(-c3ccccc3)cc(=O)oc2c1	/	/	/	0.5
Cn1nc(-c2ccccn2)sc1=S	-27.8	1.3	100.0	1.5
O=C(NCCc1ccc2c(c1)OCCO2)c1ccncc1	1.1	-1.6	103.0	-0.45
CCC(C)CCCCC(=O)NC(CCN)C(=O)NC(C(=O)NC(CCN)C(=O)NC1CCNC(=O)C(C(C)O)NC(=O)C(CCN)NC(=O)C(CCN)NC(=O)C(CC(C)C)NC(=O)C(Cc2ccccc2)NC(=O)C(CCN)NC1=O)C(C)O (configuration not stated)	-11.9	-13.2	99.0	-5.2*
C=CCn1c(COc2ccccc2)n[nH]c1=S	-40.0	/	104.0	-0.65
O=C1NC(=Nc2ccccc2)S/C1=C/C=C/c1ccco1	-164.0	0.7	106.0	-0.35
O=C(CSCc1ccccc1)Nc1nnc(CSCc2ccccc2)s1	/	/	/	-0.05
CCCN=C1NN=C(c2cc(C)n(Cc3ccc4c(c3)OCO4)c2C)CS1	-9.3	-0.5	108.0	-1.25
CCOC(=O)c1sc(N(C)C(C)=O)nc1C	38.8*	19.3	99.0	0.8
NC(=S)NCC1CCCO1 (configuration not stated)	-15.2	89.2*	97.0	-0.3
C=C1c2cccc(O)c2C(O)=C2C(=O)[C@]3(O)C(O)=C(C(N)=O)C(=O)[C@@H](N(C)C)[C@@H]3[C@@H](O)[C@H]12	5.2	-1.2	100.0	-3.35*
CCOC(=O)c1c(-c2ccc(C)cc2)csc1NC(=O)c1cc(-c2ccc(OC)cc2)on1	/	/	105.0	/
COc1ccc(Cl)cc1NC1=NC2CS(=O)(=O)CC2S1 (configuration not stated)	-16.6	63.0*	99.0	0.2
CC1CCCC(C)N1CCNc1nc2ccccc2c2nc(-c3ccccc3)nn12 (configuration not stated)	-5.6	-3.2	103.0	-1.35
O=C1c2ccccc2-c2onc3ccc(Oc4c(F)c(F)c(F)c(F)c4F)c1c23	2.7	-5.5	102.0	-2.25*
CCOC(=O)c1ccc(C(=S)N2CCCC2)cc1	-7.6	77.3*	69.0*	0.45
CN(C)c1ccc(NC(=O)CSc2nc(N)cc(=O)[nH]2)cc1	28.0*	7.3	99.0	-0.05
O=C(OCC1CCNCC1)c1ccc2c(c1)OCO2	2.6	35.6	103.0	-0.15
CC(=O)Nc1ccc(C(=O)CSc2nnnn2C(C)C)cc1	-27.9	9.6	102.0	0.1
SMILES	MenB inh	Mtb MbtI inh	Polio RdRp inh	AID504770
CCOc1ccc(-n2c(N)c(C(=O)N3CCN(C)CC3)sc2=S)cc1	-42.5	-0.1	99.0	0.45
O=S(=O)(NCc1ccccc1)c1ccc(-c2cc(C(F)(F)F)on2)s1	/	/	/	-0.3
CC1=NN(c2ccccc2)C(=O)C1(O)C1C(=O)c2ccccc2C1=O (configuration not stated)	-165.7	-3.0	29.0*	2.4
Cc1cccc(C(=O)NCc2n[nH]c(=S)n2-c2ccccc2)c1	1.6	58.5*	102.0	1.6
CCN(CC)C(=S)SSC(=S)N(CC)CC	2.6	98.5*	99.0	-1.05
N#CC(C#N)=C/C=C(\Sc1nnnn1-c1ccccc1)c1ccccc1	-9.6	84.1*	98.0	-0.35
O=C(O)CCCC(=O)Nc1ccc(F)cc1F	/	/	/	-0.35
Cn1c(=O)c2cn(-c3ccccc3)cc2n(C)c1=O	/	/	/	1.85
C=CCSc1ncc(Cl)c(C(=O)NCc2ccc3c(c2)OCO3)n1	0.3	-15.4	102.0	-0.5
N#CC(C#N)c1ccc(C(F)(F)F)cn1	/	-273.0	99.0	0.7
C/C(=N\NC(=O)c1cccc(S(=O)(=O)Nc2ccc(C)cc2C)c1)c1ccco1	-15.6	7.4	99.0	-0.1
O=C(CC12CC3CC(CC(C3)C1)C2)NCC(=O)N1CCN(Cc2ccccc2)CC1	-23.8	-10.5	104.0	0.15
COc1ccc(C(=O)n2ncc(C#N)c2N)cc1	-2.6	-4.7	96.0	0.05
N#CC1=C2SCN(C3CCCCC3)CN2C(=O)CC1c1ccc(F)cc1 (configuration not stated)	/	/	84.0*	/
O=C(Nc1ccc(-c2nc3cc(Cl)ccc3o2)cc1)c1cc2ccccc2o1	/	/	49.0*	/
COc1ccc2c(c1)nc(SCC(C)O)n2C (configuration not stated)	/	2.5	98.0	0.4
FC(F)(F)c1ccc(=S)[nH]c1	-42.9	93.4*	111.0	-0.15
CC1(C)CC(=O)c2c(nn(-c3ccccc3)c2N)C1	-1.7	-8.2	99.0	-1.2
CC(C)NS(=O)(=O)c1ccc(NC(=O)c2ccccn2)cc1	/	/	/	0.15
O=C(COC(=O)c1ccncc1)NCc1ccccc1	/	-8.9	103.0	-3.5*
CCOC(=O)c1sc(NC(=O)C2c3ccccc3Oc3ccccc32)c(C#N)c1C	/	/	76.0*	/
Cc1c(N=c2c(=O)c3ccccc3c2=O)c(=O)n(-c2ccccc2)n1C	-43.6	9.0	63.0*	1.8
Nc1nnc(CCCn2c(=O)oc3ccccc32)s1	-9.1	/	86.0*	-0.4
CC(C)c1ccccc1NN	11.5	/	79.0*	0.75
CC(C)(C)C1CCC(NN2CCOCC2)CC1 (configuration not stated)	-20.7	-10.5	102.0	-0.55
SMILES	MenB inh	Mtb MbtI inh	Polio RdRp inh	AID504770
CN1CCCN(Cn2nc3ccccn3c2=S)CC1	-8.1	47.8	15.0*	0.95
Cc1ccccc1N=Cc1sc2ccccc2c1O	-15.6	-4.0	75.0	0.9
N#Cc1cccc(C(c2nnnn2Cc2ccccc2)N2CCCC2)c1 (configuration not stated)	29.2*	-0.8	99.0	0.5
C=CCOn1c(=O)c(-c2ccc(OC)c(OC)c2)[n+]([O-])c2ccccc21	-43.3	77.9*	93.0	-0.5
CCOC(=O)c1c(-c2ccc(C)cc2)csc1NC(=O)c1cc(=O)c2cc(C)ccc2o1	/	/	61.0*	/
COC(=O)COc1ccc(S(=O)(=O)Nc2ccc(C(F)(F)F)cc2)cc1	-0.1	-14.2	98.0	-0.85
CCOC(=O)NC(=S)c1ccc(OC)cc1	-7.2	78.5*	82.0*	-0.6
CCOC(=O)c1ccsc1NC(=O)CC	/	/	/	-0.35
Cc1ccc(-n2c(C)cc(/C=C3\SC(=O)NC3=O)c2C)cc1	39.3*	-27.2	100.0	0.7
N#CCn1c(=O)n(C2CCCCC2)c(=O)c2ccccc21	-66.5	0.6	107.0	2.05
Clc1nc2c(Cl)cccc2s1	-24.6	58.7*	103.0	-1
O=C(COC(=O)CSc1n[nH]c(-c2ccccc2)n1)NC1CCCCC1	10.7	/	84.0*	0.9
Cc1ccccc1-n1ncc2c(=O)n(CCN3CCCCC3)cnc21	7.0	-0.5	101.0	0.15
Cc1c(Cl)cccc1N1C(=O)CC(Sc2nnnn2-c2ccccc2)C1=O (configuration not stated)	-34.0	97.8*	104.0	0.5
CCOC(=O)C(C#N)=c1sc(=C(C#N)C(=O)OCC)s1	-19.2	75.5*	88.0*	0.55
CN1C(=O)/C(=C/c2cn(CC(=O)N3CCCC3)c3ccccc23)C(=O)NC1=S	-5.5	-8.0	99.0	-0.35
